Sampled rows, rich in hits. Any-hit rate of the full collection: about 2.2%.
MEKK2mut PB1 HTS: signal of MEK5 binding to mutant human MEKK2 PB1 domain. bead flow cytometry, Alexa488-MEK5 binding to MEKK2 mutant. percent response, % at 10 µM. hit rate 0.35% among 290,000; in the data active = percent response above about 24%, passing the limit was not always enough
VLA-4 inh: inhibition in a human VLA-4 binding assay; inhibition, % (about 7 µM as worked out from the volumes in the protocol); VLA-4 expressing cells, ligand binding flow cytometry; hit rate 0.2% among 330,000; AID 2557; P13612; in the data active = inhibition above about 50%
MEKK3 PB1 HTS: raises or lowers MEK5 binding to the human MEKK3 PB1 domain; Q99759; bead-based flow cytometry, Alexa488-MEK5 binding to MEKK3; actives lie on both sides; 0 = blocked by unlabeled MEK5, 100 = vehicle; binding response (% of control), % at 10 µM; hit rate 1.4% among 290,000;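 active = binding response more than 3 SD above or below the average of its plate-row segment, actives on both sides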;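 note: Alexa488 bead fluorescence after subtracting the streptavidin-only scavenger bead signal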
Target sequence (Q99759 whole entry, looked up, the tested form may be a part): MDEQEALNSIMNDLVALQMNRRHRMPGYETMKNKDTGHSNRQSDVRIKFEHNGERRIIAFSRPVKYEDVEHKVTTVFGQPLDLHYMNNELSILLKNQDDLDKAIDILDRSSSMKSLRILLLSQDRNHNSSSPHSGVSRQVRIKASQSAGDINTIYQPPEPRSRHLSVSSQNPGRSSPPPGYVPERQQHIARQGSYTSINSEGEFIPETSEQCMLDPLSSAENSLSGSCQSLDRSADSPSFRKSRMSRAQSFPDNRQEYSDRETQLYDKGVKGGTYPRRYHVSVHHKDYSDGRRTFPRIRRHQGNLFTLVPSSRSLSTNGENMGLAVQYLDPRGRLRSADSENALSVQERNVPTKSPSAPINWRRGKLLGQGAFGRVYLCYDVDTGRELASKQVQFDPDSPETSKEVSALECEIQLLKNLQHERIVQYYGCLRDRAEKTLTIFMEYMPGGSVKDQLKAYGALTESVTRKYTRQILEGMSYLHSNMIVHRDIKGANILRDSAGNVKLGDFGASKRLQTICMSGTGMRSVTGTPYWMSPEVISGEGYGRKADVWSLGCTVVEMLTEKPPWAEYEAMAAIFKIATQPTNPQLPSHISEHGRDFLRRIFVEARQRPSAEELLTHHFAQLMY
MEKK2wt PB1 HTS: raises or lowers MEK5 binding to wildtype human MEKK2 PB1 domain; bead flow cytometry, Alexa488-MEK5 binding to MEKK2 WT; actives lie on both sides; binding response (% of control), % at 10 µM; Q9Y2U5; hit rate 1.1% among 290,000; in the data active = binding response below about 67% or above about 130%
MEKK2wt confirm: raises or lowers MEK5 binding to wildtype human MEKK2, retest. shares compounds with MEKK3 PB1 HTS. bead flow cytometry, Alexa488-MEK5 binding to MEKK2 WT; actives lie on both sides. binding response (% of control), % at 10 µM. hit rate 2.4% among 5,900. AID 1892; in the data active = binding response below about 16% or above about 210%; inactive = in between
MEKK2mut-MEK5: signal of MEK5 binding to mutant human MEKK2, retest | shares compounds with MEKK3 PB1 HTS | percent response, % at 10 µM | bead flow cytometry, Alexa488-MEK5 binding to MEKK2 mutant | hit rate 2% among 5,900; in the data active = percent response mostly above about 71%, no sharp cut-off; inactive = mostly below about 38%;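 note: higher means compound restores mutant binding toward wildtype level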
MEKK3 confirm: confirmation of inhibitors of MEK5 binding to human MEKK3; bead flow cytometry, Alexa488-MEK5 binding to MEKK3; stronger effect = lower value; shares compounds with MEKK3 PB1 HTS; hit rate 1.8% among 5,900; binding response (% of control), % at 10 µM;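 active = binding response below 72% of control, or above a set upper limit, though filed actives all read lower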;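 note: 100% = DMSO only wells and 0% = binding blocked by excess unlabeled MEK5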
VLA-4 mod pick: human VLA-4 allosteric modulation in cherry picked compounds; inhibition, % at 6.7 µM; shares compounds with VLA-4 inh; hit rate 2% among 1,300; AID 2813; U937 cells, HUTS-21 LIBS mAb binding, flow cytometry; LDV ligand present at threefold Kd; in the data active = inhibition above about 40%;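 note: 0% = ligand without compound and 100% = no ligand background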
The depositor's hits bear a star; i = inactive; · = no result given; ! = not active in a repeat; [ ] = remark or other dose.

SMILES | MEKK2mut PB1 HTS | VLA-4 inh | MEKK3 PB1 HTS | MEKK2wt PB1 HTS | MEKK2wt confirm | MEKK2mut-MEK5 | MEKK3 confirm | VLA-4 mod pick
CCOc1ccc(NC(=O)C2CCN(S(=O)(=O)c3ccc4c(c3)C(C)(C)C(=O)N4C)CC2)cc1 | 2 | -2 | 99 | 101 | · | · | · | 1
O=C(COC(=O)c1ccc(S(=O)(=O)N2CCOCC2)cc1)NC1CCCCCCC1 | -5 | 7 | 103 | 98 | · | · | · | ·
Cc1ccc(C2(CCNCc3ccc(N(C)C)cc3)CCOC(C(C)C)C2)cc1 (centres undefined) | 17 | 6 | 111 | 149* | 125 | 6 | 105 | ·
O=Cc1c(OCc2ccccc2)ccc2ccccc12 | 4 | -8 | 107 | 108 | · | · | · | ·
N#Cc1c2nc3ccccc3nc2n2cc(NC(=O)c3ccc(F)cc3)ccc12 | -5 | · | 56*[inhibitor] | -1.0*[inhibitor] | 94 | 8 | 88 | ·
CCOc1ccc2c(c1)c(N=NC(=N)N)c(O)n2C | 1 | 9 | 128* | 104 | 107 | 4 | 104 | ·
Cc1ccc(C)c(NC(=S)N/N=C/C(C)c2ccccc2)c1 (centres undefined) | 2 | -1 | 105 | 99 | · | · | · | ·
O=C(Nc1ccc(-n2ccc(C(F)(F)F)n2)cc1)Nc1cccc(Cl)c1 | 74* | 4 | 141* | 245* | 109 | -4 | 106 | ·
N=c1n(CCO)c2ccccc2n1CCOc1ccc(Cl)cc1Cl | 18 | 54* | 113 | 148* | 132 | 19 | 108 | 24
CCC1CCCN1Cn1cnc2c([nH]c3ccc(OC)cc32)c1=O (centres undefined) | 6 | 4 | 103 | 103 | · | · | · | -13
COc1cccc(C(=O)Nc2ncc3c(n2)CC(C)CC3=O)c1 (centres undefined) | -5 | 62* | 94 | 93 | · | · | · | 0
CCNC(=S)N1CCC(NC(=O)C2CCCCC2)CC1 | 0 | -6 | 97 | 100 | · | · | · | ·
Cc1ccc(C(=O)c2cc([N+](=O)[O-])ccc2N2CC(C)OC(C)C2)cc1 (centres undefined) | 3 | -2 | 107 | 104 | · | · | · | -1
CC1(c2ccccc2)NC(=O)N(CC(=O)NNC(=O)c2cccc(Cl)c2)C1=O (centres undefined) | · | -2 | · | · | · | · | · | ·
C[C@@H]1CCCCCCCCC(=O)OCCN(C(=O)OC(C)(C)C)[C@H](C)CCCCCCCCC(=O)OCCN(C(=O)OC(C)(C)C)[C@H](C)CCCCCCCCC(=O)OCCN1C(=O)OC(C)(C)C | · | 5 | · | · | · | · | · | ·
CCn1c(/C=N/Nc2ccc(C(=O)O)cc2)nc2ccccc21 | 0 | 47 | 133* | 107 | 99 | -2 | 98 | 12
O=C(Nc1cccc(OC(=O)c2ccco2)c1)c1ccco1 | -21 | -14 | 0.0*[inhibitor] | -1.0*[inhibitor] | 103 | 3 | 98 | ·
Cc1ccc(C(=O)N/N=c2\sc3ccccc3n2C)cc1 | 0 | 49 | 136* | 105 | 104 | 0 | 105 | -7
O=C(Cn1cc(C(F)(F)F)ccc1=O)NCc1ccc(F)cc1 | -4 | -4 | 102 | 97 | · | · | · | ·
Cc1ccc(Cn2nc3c4cc(F)ccc4n(Cc4ccc(F)cc4)cc-3c2=O)cc1 | -2 | · | 96 | 99 | · | · | · | ·
CNC(=O)C(=O)Nc1c(C)cc(C)cc1C | 1 | 43 | 134* | 111 | -1.0*[inhibitor] | -29 | 0.0* | -4
COC(=O)[C@]1(Cc2ccccc2)N[C@H](CN(C)S(=O)(=O)c2ccc(C)cc2)[C@@H]2C(=O)N(Cc3ccccc3)C(=O)[C@@H]21 | · | -5 | · | · | · | · | · | ·
CCC(C)(C)n1nnnc1C(c1ccncc1)N1CCN(c2cccc(OC)c2)CC1 (centres undefined) | -4 | 7 | 87 | 98 | · | · | · | ·
Cc1nc(C)n(CC(C)C(=O)N2CCN(S(=O)(=O)c3ccc(Cl)cc3)CC2)n1 (centres undefined) | 1 | -4 | 99 | 96 | · | · | · | ·
CC1CCN(S(=O)(=O)c2cccc(C(=O)N3CCN(c4ccc(F)cc4)CC3)c2)CC1 | 11 | 1 | 105 | 107 | · | · | · | ·
SMILES | MEKK2mut PB1 HTS | VLA-4 inh | MEKK3 PB1 HTS | MEKK2wt PB1 HTS | MEKK2wt confirm | MEKK2mut-MEK5 | MEKK3 confirm | VLA-4 mod pick
CSc1ccc2c(c1)C(N1CCN(C)CC1)Cc1ccccc1S2 (centres undefined) | 8 | 55*! | 108 | 150* | 162 | 49 | 108 | 22
O=C(c1cc(-c2ccccn2)nc2c(Cl)cccc12)N1CCN(C(=O)C2CCCO2)CC1 (centres undefined) | 2 | 1 | 98 | 97 | · | · | · | 0
CCCCN(CCCNC(=O)c1ccc2nc(N3CCOCC3)sc2c1)Cc1ccccc1 | 20 | -112 | 105 | 158* | 167 | 37 | 109 | 10
CCOc1ncccc1C(=O)OCC(=O)Nc1nnc(-c2ccccc2)o1 | · | 0 | · | · | · | · | · | ·
CC1CC(C)CN(C(=O)c2ccc(C#N)cc2)C1 (centres undefined) | -7 | 60* | 101 | 100 | · | · | · | 10
O=C1CC(N2CCOCC2)C(=O)N1CCN1C(=O)CC(N2CCOCC2)C1=O (centres undefined) | -16 | 3 | 2.0*[inhibitor] | 2.0*[inhibitor] | 98 | -1 | 97 | ·
CCc1ccc(C2CC(c3ccco3)=NN2S(C)(=O)=O)cc1 (centres undefined) | 55* | i | 89 | · | 81 | -9 | 89 | ·
C=CCNC(=O)c1c(Cl)nc(C)c([N+](=O)[O-])c1C | 2 | -4 | 155* | 112 | 97 | -1 | 100 | ·
CCN(CC)c1ccc(/C=N/Nc2ccccc2)c(O)c1 | 13 | -15 | 106 | 136* | 102 | 0 | 105 | ·
COc1cccc(CNC(=O)Cn2c(=O)oc3ccccc32)c1OC | 7 | 38 | 105 | 107 | · | · | · | -5
O=C(COC(=O)c1ccc(S(=O)(=O)N2CCc3ccccc3C2)cc1)NC1CCS(=O)(=O)C1 (centres undefined) | -17 | -6 | 50*[inhibitor] | 58 | 105 | 5 | 102 | ·
O=C(COC(=O)c1ccccc1)NC1CCCCCC1 | · | -1 | · | · | · | · | · | -4
O=C1NC(=O)/C(=C/c2cccc(O)c2)N1 | 4 | 47 | 105 | 86 | · | · | · | -3
O=C(Nc1ccccc1N1CCOCC1)c1ccc([N+](=O)[O-])s1 | · | -11 | · | · | · | · | · | ·
Cc1ccc(S(=O)(=O)NCC(c2ccccc2)N2CCN(c3ccc(F)cc3)CC2)cc1 (centres undefined) | 4 | · | 103 | 97 | · | · | · | ·
CCOC(=O)Cc1csc(N/N=C\c2cccc(Br)c2)n1 | · | 5 | · | · | · | · | · | ·
C#CCOCCOCCOCCNc1nc(N2CCN(C(=O)[C@H]([C@@H](C)CC)n3cc([C@@H](N)Cc4ccc(O)cc4)nn3)CC2)nc(N2CCN(C(=O)[C@H](CCCCN)n3cc([C@@H](N)CO)nn3)CC2)n1 | 46 | 8 | 110 | 171* | 189 | 132* | 113 | ·
CCOC(=O)c1c(CSC(=N)N)n(-c2ccccc2)c2cc(Br)c(OC(C)=O)cc12 | 22 | -8 | 102 | 143* | 169 | 48 | 112 | ·

Screening results (PubChem)
